# Data: the antibiotic and cytotoxicity screens of Wong et al. (2023)
# Hit rate of the full screen: of about 39,000 compounds, about 3,300 (8.5%) were called active. Shown is part of a subset that was picked to be rich in actives.
# System: HepG2
# Assay: cytotoxicity call (relative viability < 0.9)
# Details: 10 µM
row,SMILES,cytotoxicity call
1,Cc1ccccc1NC(=O)CC(C)C,inactive
2,COc1ccc(NC(=O)Nc2ccc3c(c2)C(=O)N([C@H](C)CO)C[C@@H](C)[C@H](CN(C)S(=O)(=O)c2ccc(OC)cc2)OCCCC[C@H](C)O3)cc1,inactive
3,O=C(CCCCCCC(=O)Nc1ccc([C@H]2O[C@@H](CSc3ccncc3)C[C@@H](c3ccccc3)O2)cc1)NO,inactive
4,O=C(NCC(O)CO)c1c(I)c(C(=O)NCC(O)CO)c(I)c(N(CCO)C(=O)CO)c1I (stereo not drawn),active
5,Cc1ccc(S(=O)(=O)Nc2cccc3c2O[C@@H](CN(C)S(=O)(=O)c2ccc(F)cc2)[C@@H](C)CN([C@H](C)CO)C3=O)cc1,inactive
6,Cc1noc(C)c1S(=O)(=O)Nc1ccc2c(c1)C(=O)N([C@H](C)CO)C[C@H](C)[C@@H](CN(C)Cc1ccc(Cl)c(Cl)c1)OCCCC[C@H](C)O2,inactive
7,CC(C)CC#Cc1ccc2c(c1)O[C@H](CN(C)C(=O)Cc1ccncc1)[C@H](C)CN([C@@H](C)CO)S2(=O)=O,inactive
8,C[C@@H]1CCCCO[C@@H](CN(C)Cc2ccc3c(c2)OCO3)[C@@H](C)CN([C@@H](C)CO)C(=O)c2cc(NC(=O)NC3CCCCC3)ccc2O1,inactive
9,C[C@@H]1CN([C@@H](C)CO)C(=O)c2cc(NC(=O)Nc3ccc(C(F)(F)F)cc3)ccc2O[C@H]1CN(C)S(=O)(=O)c1ccc(Cl)cc1,active
10,CN(C)C(=O)N[C@H]1CN(S(C)(=O)=O)[C@H]2CCCO[C@@H]12,inactive
11,Cc1cn2c(=O)c(C(=O)O)cnc2s1,inactive
12,O=C1CCNCCN1,inactive
13,COc1ccc(CN(C)C[C@H]2OCCCC[C@H](C)Oc3ccc(NC(=O)NC4CCCCC4)cc3C(=O)N([C@H](C)CO)C[C@H]2C)cc1,inactive
14,C[C@H]1CCCCO[C@H](CN(C)S(=O)(=O)c2ccccc2)[C@@H](C)CN([C@@H](C)CO)C(=O)c2cc(NC(=O)Nc3cccc4ccccc34)ccc2O1,inactive
15,C[C@@H]1CCCCO[C@@H](CN(C)S(=O)(=O)c2ccccc2)[C@@H](C)CN([C@H](C)CO)C(=O)c2cc(NC(=O)Nc3ccc(C(F)(F)F)cc3)ccc2O1,inactive
16,C[C@H]1CN([C@@H](C)CO)C(=O)c2cccc(NC(=O)Nc3cccc4ccccc34)c2O[C@H]1CN(C)Cc1ccc(C(=O)Nc2ccccc2N)cc1,active
17,O=C(N[C@@H]1CC[C@H](CCNS(=O)(=O)c2ccccc2)O[C@@H]1CO)c1cnccn1,inactive
18,Cc1noc(C)c1S(=O)(=O)Nc1ccc2c(c1)CC(=O)N([C@H](C)CO)C[C@H](C)[C@H](CN(C)S(C)(=O)=O)O2,inactive
19,C[C@@H]1CCCCO[C@@H](CN(C)C(=O)Nc2ccc(C(F)(F)F)cc2)[C@H](C)CN([C@@H](C)CO)C(=O)c2cc(NC(=O)Nc3ccc4c(c3)OCO4)ccc2O1,inactive
20,CCCN(C)C[C@H]1OCCCC[C@@H](C)Oc2ccc(NC(=O)Nc3ccc(C(F)(F)F)cc3)cc2C(=O)N([C@H](C)CO)C[C@H]1C,inactive
21,CN1C(=O)c2cc(NC(=O)c3ccc(F)c(F)c3)ccc2OC[C@H]2O[C@H](CC(=O)N3CCOCC3)CC[C@H]21,inactive
22,COc1cc(C=CC(=O)N2CCC=CC2=O)cc(OC)c1OC,active
23,COc1ccc(NC(=O)Nc2ccc3c(c2)C(=O)N([C@@H](C)CO)C[C@H](C)[C@@H](CN(C)Cc2ccc(-c4ccccc4)cc2)O3)cc1,inactive
